# Counter-ions that a name gives are not always drawn. ± gives the standard deviation of the averaged measurements.
# Key:
# [1] = test system: Saccharomyces cerevisiae BY4741 SeMeCo community; experiment: mean cell size (pixel area) (pixels); higher = larger cells; conditions: 10 µM; 24 h; SM minimal medium
# Summary of the method: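 Mean cell pixel area per well was determined by automated confocal microscopy with Harmony analysis of paraformaldehyde-fixed cells. The cells, a Saccharomyces cerevisiae BY4741 community of four plasmids that each complement one auxotrophy and carry a fluorescent marker, were incubated for 24 h with drug at a final 10 µM in SM medium in 384-well plates. Numbers are averaged over 3 replicates. Same SeMeCo high-content imaging drug screen: Selleck FDA-approved drugs at 10 µM, 24 h in SM medium, 384-well plates, 3 replicates.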
# [2] = test system: Saccharomyces cerevisiae BY4741 SeMeCo community; experiment: z-score of subpopulation abundance vs DMSO median, subpopulation auxotrophic for M; higher = larger share of this subpopulation than in DMSO controls; conditions: 10 µM; 24 h; SM minimal medium; subpopulation (auxotrophy): M
# Summary of the method: (§1)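 A community of Saccharomyces cerevisiae BY4741 was built from four plasmids that each restored one auxotrophy and encoded a distinct fluorescent protein. Pre-grown overnight to OD600 1.0 and diluted to 0.3, it was dispensed at 70 µl into 384-well plates acoustically predosed with library drugs for a final 10 µM, and grown 24 h in minimal SM medium. Cells were then paraformaldehyde-fixed and imaged by automated confocal microscopy. Thresholds and autofluorescence correction came from single-auxotroph fluorescent strains, and each subpopulation's abundance was scored as a z-score relative to the vehicle-well median.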
# [3] = test system: Saccharomyces cerevisiae BY4741 SeMeCo community; experiment: z-score of subpopulation abundance vs DMSO median, subpopulation auxotrophic for L; higher = larger share of this subpopulation than in DMSO controls; conditions: 10 µM; 24 h; SM minimal medium; subpopulation (auxotrophy): L
# Summary of the method: as §1
# [4] = test system: Saccharomyces cerevisiae BY4741 SeMeCo community; experiment: z-score of subpopulation abundance vs DMSO median, subpopulation auxotrophic for U; higher = larger share of this subpopulation than in DMSO controls; conditions: 10 µM; 24 h; SM minimal medium; subpopulation (auxotrophy): U
# Summary of the method: as §1
# [5] = test system: Saccharomyces cerevisiae BY4741 SeMeCo community; experiment: z-score of subpopulation abundance vs DMSO median, subpopulation auxotrophic for H; higher = larger share of this subpopulation than in DMSO controls; conditions: 10 µM; 24 h; SM minimal medium; subpopulation (auxotrophy): H
# Summary of the method: as §1
# [6] = test system: Saccharomyces cerevisiae BY4741 SeMeCo community; experiment: z-score of subpopulation abundance vs DMSO median, subpopulation auxotrophic for LM; higher = larger share of this subpopulation than in DMSO controls; conditions: 10 µM; 24 h; SM minimal medium; subpopulation (auxotrophy): LM
# Summary of the method: as §1
# [7] = test system: Saccharomyces cerevisiae BY4741 SeMeCo community; experiment: z-score of subpopulation abundance vs DMSO median, subpopulation auxotrophic for HM; higher = larger share of this subpopulation than in DMSO controls; conditions: 10 µM; 24 h; SM minimal medium; subpopulation (auxotrophy): HM
# Summary of the method: as §1
# [8] = test system: Saccharomyces cerevisiae BY4741 SeMeCo community; experiment: z-score of subpopulation abundance vs DMSO median, subpopulation auxotrophic for HU; higher = larger share of this subpopulation than in DMSO controls; conditions: 10 µM; 24 h; SM minimal medium; subpopulation (auxotrophy): HU
# Summary of the method: as §1
# [9] = test system: Saccharomyces cerevisiae BY4741 SeMeCo community; experiment: z-score of subpopulation abundance vs DMSO median, subpopulation auxotrophic for UM; higher = larger share of this subpopulation than in DMSO controls; conditions: 10 µM; 24 h; SM minimal medium; subpopulation (auxotrophy): UM
# Summary of the method: as §1
# [10] = test system: Saccharomyces cerevisiae BY4741 SeMeCo community; experiment: z-score of subpopulation abundance vs DMSO median, subpopulation auxotrophic for HL; higher = larger share of this subpopulation than in DMSO controls; conditions: 10 µM; 24 h; SM minimal medium; subpopulation (auxotrophy): HL
# Summary of the method: as §1
# [11] = test system: Saccharomyces cerevisiae BY4741 SeMeCo community; experiment: z-score of subpopulation abundance vs DMSO median, subpopulation auxotrophic for HLU; higher = larger share of this subpopulation than in DMSO controls; conditions: 10 µM; 24 h; SM minimal medium; subpopulation (auxotrophy): HLU
# Summary of the method: as §1
# [12] = test system: Saccharomyces cerevisiae BY4741 SeMeCo community; experiment: z-score of subpopulation abundance vs DMSO median, subpopulation auxotrophic for HLM; higher = larger share of this subpopulation than in DMSO controls; conditions: 10 µM; 24 h; SM minimal medium; subpopulation (auxotrophy): HLM
# Summary of the method: as §1
# [13] = test system: Saccharomyces cerevisiae BY4741 SeMeCo community; experiment: z-score of subpopulation abundance vs DMSO median, subpopulation auxotrophic for HUM; higher = larger share of this subpopulation than in DMSO controls; conditions: 10 µM; 24 h; SM minimal medium; subpopulation (auxotrophy): HUM
# Summary of the method: as §1
# [14] = test system: Saccharomyces cerevisiae BY4741 SeMeCo community; experiment: z-score of subpopulation abundance vs DMSO median, subpopulation auxotrophic for LUM; higher = larger share of this subpopulation than in DMSO controls; conditions: 10 µM; 24 h; SM minimal medium; subpopulation (auxotrophy): LUM
# Summary of the method: as §1
# [15] = test system: Saccharomyces cerevisiae BY4741 SeMeCo community; experiment: z-score of subpopulation abundance vs DMSO median, subpopulation auxotrophic for HLUM; higher = larger share of this subpopulation than in DMSO controls; conditions: 10 µM; 24 h; SM minimal medium; subpopulation (auxotrophy): HLUM
# Summary of the method: as §1
# [16] = test system: Saccharomyces cerevisiae BY4741 SeMeCo community; experiment: z-score of prototroph abundance vs DMSO median; higher = larger share of this subpopulation than in DMSO controls; conditions: 10 µM; 24 h; SM minimal medium; subpopulation (auxotrophy): Prototroph
# Summary of the method: as §1
SMILES,mean cell size [1],z-score of subpopulation abundance [2],z-score of subpopulation abundance [3],z-score of subpopulation abundance [4],z-score of subpopulation abundance [5],z-score of subpopulation abundance [6],z-score of subpopulation abundance [7],z-score of subpopulation abundance [8],z-score of subpopulation abundance [9],z-score of subpopulation abundance [10],z-score of subpopulation abundance [11],z-score of subpopulation abundance [12],z-score of subpopulation abundance [13],z-score of subpopulation abundance [14],z-score of subpopulation abundance [15],z-score of prototroph abundance [16]
CCOC(=O)C1=C[C@@H](OC(CC)CC)[C@H](NC(C)=O)[C@@H](N)C1 [Oseltamivir Phosphate],12.42 ± 0.039,-0.5,0.45,-1.55,0.58,0.27,-0.4,-0.98,-1.29,0.28,-0.07,0.29,-1.09,-0.21,0.24,
C[N+]1(C)[C@@H]2CC[C@H]1C[C@@H](OC(=O)C(O)c1ccccc1)C2 (stereo partly specified) [Homatropine Methylbromide],12.4 ± 0.32,-0.38,-0.63,0.46,,-1,-0.7,0.05,0.8,-0.55,0,-0.66,0.4,,-0.38,0.29
CN1[C@@H]2CC[C@H]1C[C@@H](OC(=O)c1c[nH]c3ccccc13)C2 [Tropisetron HCl],12.57 ± 0.083,1.04,0.79,-0.06,,1.09,0.26,-0.68,0.28,,0.2,-0.38,0.19,,1.3,
CS(=O)(=O)c1ccc([C@@H](O)[C@@H](CO)NC(=O)C(Cl)Cl)cc1 [Thiamphenicol],,-0.68,0.13,0.59,-0.3,-0.48,-0.5,0.15,0.81,-0.52,-0.36,-0.85,-0.08,-0.6,-0.23,0.25
CO[C@@H]1[C@@H](O[C@@H]2O[C@H](C)[C@@H](O[C@H]3C[C@@](C)(O)[C@@H](O)[C@H](C)O3)[C@H](N(C)C)[C@H]2O)[C@@H](CC=O)C[C@@H](C)[C@@H](O[C@H]2CC[C@H](N(C)C)[C@@H](C)O2)/C=C/C=C/C[C@@H](C)OC(=O)C[C@H]1OC(C)=O [Acetylspiramycin (ASPM)],12.3 ± 0.32,-0.27,1.91,-1.32,1,1.53,0.27,,-0.94,1.77,1.65,0.23,0.11,1.09,1.07,-0.27
CCOc1ccc2nc3cc(N)ccc3c(N)c2c1 [Ethacridine lactate monohydrate],,5.99,1.84,-8.13,4.4,4.18,5.32,,-9.56,3.54,-4.38,5.56,-6.59,-5.24,-2.52,3.33
CCOc1cc(N)c(Cl)cc1C(=O)NCC1CN(Cc2ccc(F)cc2)CCO1 (stereo unspecified) [Mosapride Citrate],12.5 ± 0.12,0.17,0.92,,-0.34,,0.32,,0.37,,0.02,0.62,0.97,0.54,1.04,
CN1CCCN=C1/C=C/c1cccc(O)c1 [Oxantel Pamoate],12.6 ± 0.29,1.17,-0.58,,0.29,-0.51,-0.6,-0.96,-1.73,-0.28,-0.35,-0.2,-1.13,-1.13,,1.15
CN(C)[C@@H]1C(=O)C(C(N)=O)=C(O)[C@@]2(O)C(=O)C3=C(O)c4c(O)ccc(Cl)c4[C@@H](O)[C@H]3C[C@@H]12 [Demeclocycline HCl],,-1.78,-0.08,,,-0.4,-1,-0.34,-0.64,0.01,-0.4,-0.17,-1,-0.57,,0.9
O=C1OC(CN2CCOCC2)CN1/N=C/c1ccc([N+](=O)[O-])o1 (stereo unspecified) [Furaltadone HCl],12.75 ± 0.12,0.83,,0.25,-0.56,-0.57,0.11,-0.63,0.47,-0.67,-0.79,,-0.1,,-0.39,0.34
OCCOCCN1CCN(C2=Nc3ccccc3Sc3ccccc32)CC1 [Quetiapine Fumarate],,0.24,0.37,,-0.24,0.32,0.13,-0.61,0.49,,0.76,,0.19,,0.41,-0.49
CCC(C)(C)C(=O)O[C@H]1C[C@@H](C)C=C2C=C[C@H](C)[C@H](CC[C@@H]3C[C@@H](O)CC(=O)O3)[C@H]21 [Simvastatin],11.7 ± 0.28,-0.68,-0.13,0.43,0.79,-0.1,,,0.62,1.65,3.09,,,1.33,2.55,-1.66
Nc1nc(=O)[nH]cc1F [Flucytosine],13.9 ± 0.19,-3.75,-1.32,0.5,17.8,-4.29,17.8,8.85,1.6,13.2,1.33,,10.3,4.96,38.3,-10.3
CC(C)n1c(/C=C/C(O)CC(O)CC(=O)O)c(-c2ccc(F)cc2)c2ccccc21 (stereo unspecified) [Fluvastatin Sodium],12.1 ± 0.16,6.6,-1.3,,6.45,-0.26,17.4,7.53,8.31,7.24,4.2,21.3,,4.75,14,-11
CCOC(=O)c1ccc(N)cc1 [Benzocaine],12.5 ± 0.19,1.02,-0.13,-1.34,0.27,0.32,0.67,,-0.58,-1.2,-0.97,,-0.48,-0.29,-0.38,0.6

# Source: the supplement of paper PMC8975748
